Consider 10 compounds from PubChem BioAssay (NCATS).

The target in experiment [1] is Ubiquitin carboxyl-terminal hydrolase 1 (Homo sapiens) (UniProt O94782). The experiment is described as follows: Inhibitors of USP1/UAF1: Pilot qHTS (AID 504865). Also: nearly all actives have a fitted effect of over 35% in size. Also: potency is read from the fitted curve at half-maximal effect. The method, boiled down: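 In 50mM HEPES pH 7.8 containing 0.5mM EDTA, 1mM TCEP, 0.1 mg/ml BSA and 0.01% Tween-20, 1nM USP1/UAF1 is exposed to compound for 15 min, then Ub-Rho (150nM final) is added and fluorescence is read over time.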

The nature of experiment [2]: qHTS profiling for inhibitors of Plasmodium falciparum proliferation (AID 504749). Also: potency is read from the fitted curve at half-maximal effect.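 As to activity, negative = inhibition: 0% = DMSO vehicle and full inhibition = artemisinin control.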 As to all read-outs here: nearly all actives have a fitted effect of over 60% in size. The following applies: P. falciparum in erythrocytes, SYBR Green DNA, 72 h; for activity, negative = inhibition: at 28.7 µM (top of the series). The method, boiled down:
(§1)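 Fluorescence of SYBR Green-bound parasite DNA, read at 485/535 nm, served as the growth measure. Infected erythrocytes were cultured with compound 72 h; artemisinin (0.29 uM) and DMSO wells defined the normalization range.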

The test system of a further experiment is AA1029. The description is as above. The following applies: P. falciparum in erythrocytes, SYBR Green DNA, 72 h; series mostly up to 28.7 µM. In outline:
as §1

A further experiment concerns ATS189. The description is as above. The following applies: P. falciparum in erythrocytes, SYBR Green DNA, 72 h; series mostly up to 28.7 µM. In outline:
as §1

Another experiment concerns CP185. Described as above. Conditions: P. falciparum in erythrocytes, SYBR Green DNA, 72 h; series mostly up to 28.7 µM. In outline: as §1
The subject of a further experiment is CP201. The experiment is described as above. The following applies: P. falciparum in erythrocytes, SYBR Green DNA, 72 h; series mostly up to 28.7 µM. In outline:
as §1

For another experiment, the system named is CP238. The experiment is described as above. Conditions: P. falciparum in erythrocytes, SYBR Green DNA, 72 h; series mostly up to 28.7 µM. In outline: as §1
A further experiment concerns CP252. The experiment is described as above. Conditions: P. falciparum in erythrocytes, SYBR Green DNA, 72 h; series mostly up to 28.7 µM. The method, boiled down:
as §1

In the next experiment the test system is CP265. The description is as above. Conditions: P. falciparum in erythrocytes, SYBR Green DNA, 72 h; series mostly up to 28.7 µM. In outline: as §1
In another experiment the test system is CP286. The description is as above. The following applies: P. falciparum in erythrocytes, SYBR Green DNA, 72 h; series mostly up to 28.7 µM. The method, boiled down:
as §1

The next experiment relates to CP305. Described as above. The following applies: P. falciparum in erythrocytes, SYBR Green DNA, 72 h; series mostly up to 28.7 µM. In outline: as §1
The subject of the next experiment is CP325. The experiment is described as above. The following applies: P. falciparum in erythrocytes, SYBR Green DNA, 72 h; series mostly up to 28.7 µM. The method, boiled down:
as §1

The next experiment deals with DFO2036. The experiment is described as above. Conditions: P. falciparum in erythrocytes, SYBR Green DNA, 72 h; series mostly up to 28.7 µM. The method, boiled down: as §1
The next experiment has as its system FAB9. The experiment is described as above. The following applies: P. falciparum in erythrocytes, SYBR Green DNA, 72 h; series mostly up to 28.7 µM. The method, boiled down: as §1
A further experiment deals with PC15. The description is as above. The following applies: P. falciparum in erythrocytes, SYBR Green DNA, 72 h; series mostly up to 28.7 µM. The method, boiled down:
as §1

The test system of another experiment is PC49. The description is as above. Conditions: P. falciparum in erythrocytes, SYBR Green DNA, 72 h; series mostly up to 28.7 µM. The method, boiled down:
as §1

Experiment [3] deals with Cytochrome P450 3A4 (Homo sapiens) (UniProt P08684). The experiment is described as follows: qHTS Assay for Inhibitors and Substrates of Cytochrome P450 3A4 (AID 884). Also: nearly all actives have a fitted effect of over 50% in size. Also: potency is read from the fitted curve at half-maximal effect. In outline:
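Luminescent readout of luciferin produced by CYP3A4 (20 nM) dealkylation of Luciferin-PPXE, 25 uM (its KM). NADPH-driven reaction ran 60 min at RT after 10 min compound preincubation; data scaled to 57 uM ketoconazole as 100% inhibition.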

The nature of experiment [4]: Confirmation and Secondary Assay for Modulators of Hemoglobin Beta Chain Splicing at IVS2 654 locus (AID 910).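 Also: per-well total GFP intensity by laser scanning cytometry after 2-day treatment; % of control where 0% means no effect.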 In outline:
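HeLa cells stably carrying EGFP interrupted by mutant beta-globin IVS2-654 intron (CMV-driven) were treated with compound for 2 days at 37C; corrected splicing was scored as total peak GFP intensity per well (488 nm excitation, 500-520 nm emission).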

A short description of experiment [5]: Confirmation and Secondary Assay for Modulators of Hemoglobin Beta Chain Splicing at IVS2 705 locus (AID 930).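 Also: HeLa cells stably expressing the EGFP-705 splicing reporter; GFP fluorescence per well restored by corrected splicing of the IVS2-705 intron in EGFP; % of control where 0% means no effect.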 In outline:
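Secondary splice-site specificity test uses HeLa expressing CMV-driven EGFP interrupted by IVS2-705; cells were treated 2 days at 37C with 500 nM antisense PNA as positive control.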

Inconclusive results are not listed. Calls of active or inactive are those of the source. Calls follow the shape of the dose curve; as a rule, active = well fitted curve in the direction sought with a large enough effect; inconclusive = small, poorly fitted or top-dose-only effect, or another doubt; inactive = no such curve, though single readings can be large; an effect the other way counts as inactive or inconclusive. Bridge positions count the residues as written; N and C are the ends. Square brackets hold non-standard residues; d marks the D form. Peptide text beside a SMILES is read from it. * marks the point of attachment. ξ: configuration not given here. ξDab(CH2SO3H) = NC(CCNCS(=O)(=O)O)C(=O)O; Heptanoyl(6-Me) = CC(C)CCCCC(=O)*; Dab = NCC[CH](N)C(=O)O

Ubiquitin carboxyl-terminal hydrolase 1 (Homo sapiens), sequence (O94782 whole entry, looked up): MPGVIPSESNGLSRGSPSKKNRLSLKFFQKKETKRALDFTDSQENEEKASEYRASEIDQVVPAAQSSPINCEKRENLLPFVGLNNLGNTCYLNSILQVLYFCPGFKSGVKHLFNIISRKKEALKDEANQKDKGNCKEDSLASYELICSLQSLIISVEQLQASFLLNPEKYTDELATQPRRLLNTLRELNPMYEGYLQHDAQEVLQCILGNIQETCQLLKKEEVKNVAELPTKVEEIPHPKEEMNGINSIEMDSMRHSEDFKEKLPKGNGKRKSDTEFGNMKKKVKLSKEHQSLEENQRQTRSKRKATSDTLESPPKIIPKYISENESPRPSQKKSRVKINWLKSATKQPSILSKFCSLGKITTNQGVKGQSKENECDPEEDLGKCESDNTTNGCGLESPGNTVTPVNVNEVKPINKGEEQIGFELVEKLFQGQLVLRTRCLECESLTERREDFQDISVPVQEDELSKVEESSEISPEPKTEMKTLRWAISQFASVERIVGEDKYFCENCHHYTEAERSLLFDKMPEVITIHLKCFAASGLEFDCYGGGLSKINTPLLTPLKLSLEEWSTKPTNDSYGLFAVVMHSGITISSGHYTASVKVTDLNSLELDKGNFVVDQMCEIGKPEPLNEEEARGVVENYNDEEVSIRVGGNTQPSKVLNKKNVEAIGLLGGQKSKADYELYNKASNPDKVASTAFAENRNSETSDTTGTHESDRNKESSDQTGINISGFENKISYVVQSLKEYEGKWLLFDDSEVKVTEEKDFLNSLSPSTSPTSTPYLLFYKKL
Cytochrome P450 3A4 (Homo sapiens), sequence (P08684 whole entry, looked up): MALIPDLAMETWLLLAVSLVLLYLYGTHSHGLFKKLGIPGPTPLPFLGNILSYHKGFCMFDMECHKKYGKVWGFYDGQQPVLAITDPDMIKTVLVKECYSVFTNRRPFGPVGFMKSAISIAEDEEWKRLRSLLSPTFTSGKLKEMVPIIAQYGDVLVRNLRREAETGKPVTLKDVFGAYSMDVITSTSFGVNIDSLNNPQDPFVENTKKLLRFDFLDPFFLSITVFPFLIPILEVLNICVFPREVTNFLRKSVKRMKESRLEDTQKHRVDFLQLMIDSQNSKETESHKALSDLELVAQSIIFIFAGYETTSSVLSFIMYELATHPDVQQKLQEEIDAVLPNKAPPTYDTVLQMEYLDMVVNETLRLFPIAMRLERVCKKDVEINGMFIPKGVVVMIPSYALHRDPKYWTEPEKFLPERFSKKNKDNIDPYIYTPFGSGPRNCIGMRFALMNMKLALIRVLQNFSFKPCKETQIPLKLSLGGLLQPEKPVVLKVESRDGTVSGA

Consider `CCC1NC(=O)C(NC(=O)c2ncccc2O)C(C)OC(=O)C(c2ccccc2)NC(=O)C2CC(=O)CCN2C(=O)C(Cc2ccccc2)N(C)C(=O)C2CCCN2C1=O` (configuration not stated), for which the Potency entry (in experiment [1]; in the experiment on AA1029; in the experiment on ATS189; in the experiment on CP185; in the experiment on CP201; with CP238) was “inactive” in each case. The Potency entry in the experiment on CP252, in the experiment on CP265, in the experiment with CP286, with CP305, with CP325 and in the experiment on DFO2036 was “inactive” in each case. Moreover, the Potency result in the experiment on FAB9, in the experiment on PC15 and in the experiment with PC49 was “inactive” in each case. The activity, negative = inhibition in [2] (parasite line A) is -20.9% (inactive); in [2] (parasite line B), -28.7% (inactive).
As for `O=C1/C(=C\c2cccs2)CCC/C1=C/c1cccs1`, the values for the activity, negative = inhibition in [2] (parasite line A) and in experiment [2] (parasite line B) were 0.948% (inactive) and 10.7% (inactive), respectively. Besides, the Potency result in the experiment on AA1029, in the experiment with ATS189, in the experiment with CP185, in the experiment on CP201, in the experiment on CP238 and with CP252 was “inactive” each time. In addition, the Potency entry in the experiment on CP265, in the experiment with CP286, in the experiment with CP305, in the experiment with CP325, in the experiment on DFO2036 and in the experiment on FAB9 was “inactive” each time. The Potency result in the experiment with PC15 and in the experiment on PC49 was “inactive” in each case.
For the compound `O=C(OCC1OC(OC(=O)c2cc(O)c(O)c(OC(=O)c3cc(O)c(O)c(O)c3)c2)[C@@H](OC(=O)c2cc(O)c(O)c(OC(=O)c3cc(O)c(O)c(O)c3)c2)C(OC(=O)c2cc(O)c(O)c(OC(=O)c3cc(O)c(O)c(O)c3)c2)C1OC(=O)c1cc(O)c(O)c(OC(=O)c2cc(O)c(O)c(O)c2)c1)c1cc(O)c(O)c(OC(=O)c2cc(O)c(O)c(O)c2)c1` (some centres not stated), the Potency in experiment [3] is 3.98 µM (active); in experiment [2] (parasite line A), 2.51 µM (active); in [2] (parasite line B) it was 3.55 µM (active); with AA1029, 2.51 µM (active); with ATS189, 2.51 µM (active); in the experiment with CP185, 2.82 µM (active). In addition, the Potency in the experiment on CP201 was 4.78 µM (active); in the experiment on CP238, 2.51 µM (active); with CP252, 2.51 µM (active); in the experiment with CP265, 2.51 µM (active); in the experiment with CP286, 2.24 µM (active); in the experiment on CP305, 3.38 µM (active). Moreover, the Potency with CP325 is 3.01 µM (active); with DFO2036, 2.24 µM (active); in the experiment with FAB9 it was 11.2 µM (active); in the experiment on PC15, 7.94 µM (active); in the experiment with PC49, 11.2 µM (active).
In the case of `CC(C)C[C@H](NC(=O)[C@@H](Cc1c[nH]c2ccccc12)NC(=O)[C@@H](Cc1ccc(O)cc1)NC(=O)[C@@H](CO)NC(=O)[C@@H](Cc1c[nH]c2ccccc12)NC(=O)C(Cc1cnc[nH]1)NC(=O)C1CCC(=O)N1)C(=O)N[C@@H](CCCN=C(N)N)C(=O)N1CCC[C@@H]1C(=O)NCC(N)=O` (some centres not stated), the Potency result (in experiment [1]; in the experiment on AA1029; with ATS189; in the experiment on CP185; in the experiment on CP201; in the experiment with CP238) was “inactive” throughout. In addition, the Potency entry with CP252, in the experiment on CP265, in the experiment on CP286, in the experiment with CP305, with CP325 and in the experiment with DFO2036 was “inactive” each time. Besides, the Potency entry in the experiment on FAB9, with PC15 and in the experiment on PC49 was “inactive” in each case. In addition, the activity, negative = inhibition was 17.3% (inactive) in experiment [2] (parasite line A) and 2.16% (inactive) in experiment [2] (parasite line B).
For `CCC(C)C1NC(=O)C(CCNCS(=O)(=O)O)NC(=O)C(NC(=O)C(CCNCS(=O)(=O)O)NC(=O)C(NC(=O)C(CCNCS(=O)(=O)O)NC(=O)CCCCC(C)C)C(C)O)CCNC(=O)C(C(C)O)NC(=O)C(CCNCS(=O)(=O)O)NC(=O)C(CCNCS(=O)(=O)O)NC(=O)C(C(C)CC)NC1=O` (configuration not stated) ({Heptanoyl(6-Me)}-[ξDab(CH2SO3H)]T[ξDab(CH2SO3H)][Dab][ξDab(CH2SO3H)]II[ξDab(CH2SO3H)][ξDab(CH2SO3H)]T; lactam 4-C; configuration not given here), the Potency entry (in [3]; in the experiment on AA1029; in the experiment with ATS189; in the experiment on CP185; in the experiment on CP201; with CP238) was “inactive” each time. The Potency entry in the experiment on CP252, in the experiment with CP265, in the experiment on CP286, with CP305, with CP325 and in the experiment with DFO2036 was “inactive” each time. For the same compound, the Potency result in the experiment on FAB9, in the experiment on PC15 and in the experiment on PC49 was “inactive” each time. In addition, the compound was called inactive in experiment [4] and in experiment [5]. Moreover, the Potency in experiment [1] was 44.7 µM (active). The activity, negative = inhibition in experiment [2] (parasite line A) is -19.4% (inactive); in [2] (parasite line B), 8.48% (inactive).
For `CC1(C)C(/C=C/C=C/C=C/C=C2\N(CCCCS(=O)(=O)O)c3ccc4ccccc4c3C2(C)C)=[N+](CCCCS(=O)(=O)[O-])c2ccc3ccccc3c21`, the values for the activity, negative = inhibition in experiment [2] (parasite line A) and in experiment [2] (parasite line B) were 2.34% (inactive) and 4.13% (inactive), respectively. For the same compound, the Potency result with AA1029, in the experiment on ATS189, in the experiment on CP185, in the experiment on CP201, in the experiment on CP238 and with CP252 was “inactive” in each case. For the same compound, the Potency entry in the experiment on CP265, in the experiment on CP286, in the experiment with CP305, in the experiment on CP325, with DFO2036 and in the experiment with FAB9 was “inactive” throughout. Besides, the Potency entry with PC15 and with PC49 was “inactive” in each case.
As to `Cc1ccc2oc(-c3ccccc3)cc(=O)c2c1`, the Potency entry in experiment [1] was “inactive”.
Same read-out and setting: the value for `C[C@H](C(=O)O)c1cccc(C(=O)c2ccccc2)c1` was “inactive”.
For the compound `CNCC(=O)NC(CCCN=C(N)N)C(=O)NC(C(=O)NC(Cc1ccc(O)cc1)C(=O)NC(C(=O)NC(Cc1cnc[nH]1)C(=O)N1CCCC1C(=O)NC(C)C(=O)O)C(C)C)C(C)C` (configuration not stated), the activity, negative = inhibition in [2] (parasite line A) was 15.8% (inactive); in experiment [2] (parasite line B), 17.4% (inactive). In addition, the Potency result in the experiment with AA1029, with ATS189, in the experiment on CP185, in the experiment with CP201, in the experiment with CP238 and in the experiment with CP252 was “inactive” each time. For the same compound, the Potency result in the experiment with CP265, with CP286, with CP305, in the experiment with CP325, in the experiment on DFO2036 and with FAB9 was “inactive” in each case. The Potency entry in the experiment with PC15 and with PC49 was “inactive” each time.
With `CCC(C)C1NC(=O)C(Cc2ccc(O)cc2)NC(=O)C(N)CSSCC(C(=O)N2CCCC2C(=O)NC(CC(C)C)C(=O)NCC(N)=O)NC(=O)C(CC(N)=O)NC(=O)C(CCC(N)=O)NC1=O` (configuration not stated), the activity, negative = inhibition is 0.779% (inactive) in [2] (parasite line A) and 4.79% (inactive) in experiment [2] (parasite line B). In addition, the Potency result in the experiment with AA1029, in the experiment with ATS189, in the experiment with CP185, in the experiment on CP201, in the experiment on CP238 and in the experiment with CP252 was “inactive” each time. The Potency entry in the experiment with CP265, in the experiment with CP286, in the experiment on CP305, in the experiment with CP325, in the experiment on DFO2036 and in the experiment on FAB9 was “inactive” in each case. The Potency result with PC15 and in the experiment with PC49 was “inactive” throughout.
